Screening results deposited in PubChem BioAssay by National Center for Advancing Translational Sciences (NCATS).
Pf growth 96h: P. falciparum growth inhibition at 96 hours | 6.9% of 320,000 active | P. falciparum luciferase reporter growth, 96 h | AID 504834 | Potency, µM (series often up to 28.7 µM), inactives show at the highest dose activity change, negative = inhibition, hits mostly inhibitors; further: potency means the concentration at half of the fitted maximal effect
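Luminescence readout: decreased luciferase signal marks inhibited growth of reporter-expressing P. falciparum in infected red cells (2% hematocrit, 0.05% parasitemia final), exposed to compound two generations (96 h, 37 C, 5% CO2).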
HCV inh: inhibitors of hepatitis C virus infection. 3.4% of 340,000 active. AID 651820. Potency, µM (highest dose often 41.8 µM), for the others: at the highest dose activity change, negative = inhibition, usual class: inhibitors. Huh7.5.1 HCVcc-Cre infection, luciferase reporter, 44 h; further: potency means the concentration at half of the fitted maximal effect
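Cells seeded at 1,000/well and cultured 4 h, then compounds added followed by HCVcc-Cre virus (~0.5 moi). After 44 h further culture, luciferase substrate was added, plates held 15 min at room temperature, and luminescence read for 15 sec.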
HCMV antiviral: inhibitors of human cytomegalovirus | HFF cells, HCMV-luciferase reporter, 72 h; hits give low values | activity change, negative = inhibition, % at 57.5 µM | 4.5% of 410,000 active | AID 1259415; in the data active means activity change below about -60%; inconclusive means no clear call, values can overlap the other calls; inactive means above about -39%
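Cell-based, HFFs, 1000 cells/well, 16 h 37C; cpds in DMSO + HCMV-luc, MOI 1 PFU/cell; 72 h 37C; OneGlo luminescence after 5 min RT; norm. to buffer vs Salinomycin 10uM.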
Pf growth 48h: P. falciparum growth inhibition at 48 hours (one generation). Potency, µM (titrated, usually from 28.7 µM), for the others: at the top dose activity change, negative = inhibition, usual class: inhibitors. P. falciparum luciferase growth in erythrocytes, 48 h. 5.9% of 310,000 active; further: potency means the concentration at half of the fitted maximal effect
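Read-out is firefly luciferase luminescence from an integrated reporter in P. falciparum, so falling signal marks reduced parasite growth. Infected erythrocytes were at 2% hematocrit and 0.1% parasitemia (final) in Albumax-supplemented RPMI 1640.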
The depositor's hits bear a star; [ ] = another dose, or the depositor's remark. Shown are actives, neighbours in structure and some others; about 13% of the full set was active somewhere. Unless noted, the call rests on the fitted dose curve; in most records, active means well fitted inhibition curve with a large enough effect; inconclusive means small, poorly fitted or top-dose-only effect, or another doubt; inactive means no such curve, though single readings can be large or run the other way. On the % scale 0 is the no-effect control and ±100 the full control effect.

What do the screens show for `NC(=O)COC(=O)c1ccc(-c2ccc(O)cc2)cc1`?
Pf growth 96h: 54%; HCV inh: 4%; HCMV antiviral: 0; Pf growth 48h: 91%

What do the screens show for `COc1ccc(N2CCN(CCNC(=O)C3CC(=O)N(C4CCCC4)C3)CC2)cc1` (configuration not stated)?
Pf growth 96h: 1.9µM*; HCV inh: 4%; HCMV antiviral: -27; Pf growth 48h: 17%

How did CC(NC(=O)Cc1ccccc1F)c1ccc(F)cc1 (configuration not stated) do in these assays?
Pf growth 96h: 12%; HCV inh: 4%; HCMV antiviral: inconclusive; Pf growth 48h: 20%

Results for COc1ccc(-c2noc(CCCC(=O)NC3CCCC3)n2)cc1 ?
Pf growth 96h: 1%; HCV inh: 13µM*; HCMV antiviral: -80*; Pf growth 48h: inconclusive

What do the screens show for `CCOc1ccc(C(CCc2ccccc2)NC(=O)c2ccccc2F)cc1OCC` (configuration not stated)?
Pf growth 96h: 1.5µM*; HCV inh: -23%; HCMV antiviral: 45

Results for COc1ccccc1N(C)S(=O)(=O)c1ccc(C(=O)Nc2ccc3nc(C)sc3c2)cc1 ?
Pf growth 96h: inconclusive; HCV inh: inconclusive; HCMV antiviral: -85*; Pf growth 48h: -26%

How did O=C1CC(=C(c2ccccc2)c2ccccc2)C(=O)N1CCCCN1CCN(c2cccc(Cl)c2)CC1 do in these assays?
Pf growth 96h: -3%[5.75 µM]; HCV inh: 11µM*; HCMV antiviral: 3; Pf growth 48h: inconclusive

What do the screens show for `Cc1nc2ccc(NC(=O)c3cccc(S(=O)(=O)N(C)c4ccccc4)c3)cc2s1`?
Pf growth 96h: 8.3µM*; HCV inh: 10µM*; Pf growth 48h: inconclusive

How did Cc1c(Cl)cccc1NC(=O)Cn1c(=O)n(Cc2ccco2)c(=O)c2sc3ccccc3c21 do in these assays?
HCMV antiviral: 21

How did CC(C)C(=O)NC(C)C(c1cccs1)N1CCOCC1 (configuration not stated) do in these assays?
Pf growth 96h: inconclusive; HCV inh: inconclusive; HCMV antiviral: 2; Pf growth 48h: -8%

What do the screens show for `Oc1ccc(Cl)cc1CNn1cnnc1`?
Pf growth 96h: -19%; HCV inh: 32%; HCMV antiviral: -18; Pf growth 48h: 19%

Results for O=C(Nc1ncccn1)c1cccc(F)c1 ?
Pf growth 96h: inconclusive; HCV inh: 14%; HCMV antiviral: -76*; Pf growth 48h: 50%

How did Cc1nc2ccccc2c(=O)n1NC(=O)c1ccccc1F do in these assays?
Pf growth 96h: inconclusive; HCV inh: -3%; HCMV antiviral: 52; Pf growth 48h: -8%

What do the screens show for `COc1cc(S(=O)(=O)NCc2ccccc2Cl)ccc1-n1cnnn1`?
Pf growth 96h: 271%; HCV inh: -3%; HCMV antiviral: inconclusive; Pf growth 48h: -12%

Results for Cc1ccc(NC(=O)c2cccc(S(=O)(=O)N3CCCC3)c2)nc1 ?
Pf growth 96h: 33%; HCV inh: 8%; HCMV antiviral: 6; Pf growth 48h: 36%

Results for C(=N\Nc1nc(N2CCOCC2)nc(N2CCOCC2)n1)/c1ccncc1 ?
Pf growth 96h: inconclusive; HCV inh: 2%; HCMV antiviral: 8; Pf growth 48h: 7%

How did O=C(N/N=C\c1ccncc1)c1ccc(Cl)s1 do in these assays?
Pf growth 96h: 13µM*; HCV inh: -15%; HCMV antiviral: 70; Pf growth 48h: 10%

What do the screens show for `Cc1ccc(C2=NC3(CCCC3)NC2=S)cc1`?
Pf growth 96h: -9%; HCV inh: -12%; HCMV antiviral: 10; Pf growth 48h: 29%

What do the screens show for `CC1CCN(C2=NC(=O)/C(=C/c3cn(-c4ccccc4)nc3-c3cccc(S(=O)(=O)N(C)C)c3)S2)CC1`?
Pf growth 96h: inconclusive; HCV inh: inconclusive; HCMV antiviral: -62*; Pf growth 48h: 7.4µM*

How did C[C@H](NC(=O)c1nc[nH]c1C(=O)N[C@@H](C)C(=O)OC(C)(C)C)C(=O)OCc1ccccc1 do in these assays?
Pf growth 96h: 1%; HCV inh: 7%; HCMV antiviral: 0; Pf growth 48h: -2%

What do the screens show for `CC1(C)OC(C)(C)C(=N/O)/C1=N\N`?
HCMV antiviral: -25

What do the screens show for `CCOc1ccccc1NC(=S)NC1CCCCC1`?
Pf growth 96h: 0%; HCV inh: inconclusive; HCMV antiviral: inconclusive; Pf growth 48h: inconclusive

Results for CCCNC(=O)c1ccccc1N1CCN(CCCCN2C(=O)C3CCCCN3C2=O)CC1 (configuration not stated) ?
Pf growth 96h: 10µM*; HCV inh: -1%; HCMV antiviral: 12; Pf growth 48h: -9%

Results for COc1ccc(NS(=O)(=O)c2cc(NC(=O)c3ccc(=O)[nH]c3)ccc2N2CCCC2)cc1 ?
Pf growth 96h: inconclusive; HCV inh: inconclusive; HCMV antiviral: -74*; Pf growth 48h: inconclusive

What do the screens show for `CN(C)c1ccc(N=Nc2ccccc2C(=O)OCC(=O)N2CCCCCC2)cc1`?
Pf growth 96h: 0%; HCV inh: 3%; HCMV antiviral: -13; Pf growth 48h: -2%

What do the screens show for `O=c1[nH]c(=S)[nH]c2c1C(C1CCCCC1)OC(C1CCCCC1)C2` (configuration not stated)?
HCMV antiviral: -4

How did O=C(Nc1cccnc1)c1ccc(Br)c(S(=O)(=O)N2CCCC2)c1 do in these assays?
Pf growth 96h: inconclusive; HCV inh: inconclusive; HCMV antiviral: 4; Pf growth 48h: 13µM*

Results for O=S(=O)(Nc1ccc(-c2ccc(N3CCCCC3)nn2)cc1)c1ccc(OC(F)(F)F)cc1 ?
HCMV antiviral: 23

Results for COc1ccc(C)cc1NC(=O)CN1CCN(S(=O)(=O)c2ccc(C(C)C)cc2)CC1 ?
Pf growth 96h: 30%; HCV inh: -8%; HCMV antiviral: inconclusive; Pf growth 48h: 13µM*

What do the screens show for `COC(=O)[C@@]1(Cc2ccc(F)cc2)[C@H]2c3cc(C(=O)N(C)C)n(Cc4ccccc4)c3C[C@H]2CN1C(=O)c1ccccc1`?
Pf growth 96h: 3.3µM*; HCV inh: -5%; HCMV antiviral: inconclusive; Pf growth 48h: 2.9µM*

How did Cc1c(Cl)cccc1Nc1nn2c(=O)c3ccc(C(=O)NCCC4=CCCCC4)cc3nc2s1 do in these assays?
HCMV antiviral: -35

How did Cn1ccc2cc(S(=O)(=O)N3CCC(C(=O)NCCc4ccccc4)CC3)ccc21 do in these assays?
HCMV antiviral: 9

What do the screens show for `CCc1ccc(S(=O)(=O)c2cn(C)c3cc(N4CCC(C)CC4)c(F)cc3c2=O)cc1`?
HCMV antiviral: 10

How did COC(=O)c1ccc(CSc2nnc3c(n2)[nH]c2ccccc23)cc1 do in these assays?
Pf growth 96h: 22%; HCV inh: 7%; HCMV antiviral: inconclusive; Pf growth 48h: 12%

Results for C=C(C)Cc1c(C)c(C#N)c2nc3ccccc3n2c1NCCCN(C)C ?
Pf growth 96h: 9.3µM*; HCV inh: 3%; HCMV antiviral: inconclusive; Pf growth 48h: inconclusive

Results for COC(=O)c1cccc(C23CC4(C2)[C@H](CN(C)[C@@H]4c2ccccc2)C3c2ccc(C(F)(F)F)cc2)c1 (some centres not stated) ?
Pf growth 96h: inconclusive; HCV inh: 20%; HCMV antiviral: 39; Pf growth 48h: 9.3µM*

How did Cc1cccc(NC(=O)CSc2nc(=O)n(Cc3ccccn3)c3c2CCC3)c1C do in these assays?
HCMV antiviral: -23
